Screens as filed in PubChem BioAssay.
The list is not random: actives were taken first. Their share in the collection is about 5.7%.
Myeloid diff MLP = induction of myeloid progenitor differentiation, primary screen, cell-based, flow cytometry, MLPCN library | AID 624256, 2012 | 1% of 360,000 active | ER-HoxA9 myeloid progenitors, lysozyme-GFP differentiation | calls only at 10 µM;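 active means normalized GFP-positive differentiation at or above the plate's own cutoff, the solvent-only control mean plus 3 SD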;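 further: cells exposed to compound for four days before flow analysis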
NR3A LBD binder = binders of NR3A ligand-binding domain, primary screen, biophysical, differential scanning fluorimetry, uHTS; Glutamate receptor ionotropic, NMDA 3A (GRIN3A) ligand-binding domain; NR3A LBD differential scanning fluorimetry, Tm shift; 0% = protein alone, 100% = glycine-bound protein; Tm shift relative to glycine control, % at 25 µM; 2.5% of 340,000 active; AID 1259313, 2017;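 active means melting temperature shift of at least 10% of the positive control shift, at one fixed dose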
MPTP inh = mitochondrial permeability transition pore inhibitors, primary screen, biochemical, isolated mouse mitochondria, absorbance; Ca2+ swelling absorbance, 30 min; inhibition, % at 10 µM; 1.4% of 360,000 active;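 active means inhibition of 50% or more, scaled per plate between neutral and stimulator controls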;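 further: 0% = DMSO wells given calcium and 100% = 1 mM EGTA wells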
FAS TE block = FAS thioesterase domain inhibitors, primary screen, biochemical, fluorescence intensity, uHTS; inhibition, % at 15 µM; recombinant FAS-TE, OMFH fluorogenic substrate, fluorescence endpoint; Fatty acid synthase (Homo sapiens), P49327; AID 602261, 2012; 0.67% of 360,000 active;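 active means compounds whose normalised, plate-corrected inhibition of enzyme fluorescence in the single-dose primary screen is 50% or more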;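 further: 0% = DMSO with enzyme and 100% = substrate without enzyme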
rCAG RNA binder = binders of r(CAG) RNA repeats, primary screen, biochemical, fluorescence | 1.3% of 370,000 active | r(CAG) RNA repeat, TO-PRO-1 dye displacement fluorescence | inhibition, % at 3 µM | AID 651821, 2012;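 active means inhibition above the plate cutoff, the mean of all test compounds on that plate plus 3 SD, cut at about 35% in these data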;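 further: 0% = DMSO alone and 100% = 100 µM mitoxantrone as full dye displacement; higher means more dye released from RNA so lower well fluorescence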
MPTP counter = fluorescence retest of MPTP screen hits in isolated mitochondria, single concentration. shares compounds with MPTP inh. membrane potential, Rhodamine 123 fluorescence. inhibition, % at 10 µM. 78% of 5,000 active. AID 624504, 2012; in the data active means inhibition above about 22%;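 further: 0% = DMSO vehicle and 100% = positive control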
MPTP abs DR = mitochondrial permeability transition pore inhibitors, dose response, biochemical, absorbance, uHTS hits; isolated mitochondria swelling; IC50, µM; shares compounds with MPTP inh; 58% of 780 active; in the data active means IC50 below about 20 µM
MPTP counter DR = fluorescent counter-screen in isolated mitochondria, dose response, counter-screen for MPTP inhibitor project, biochemical, fluorescence, uHTS hits. 49% of 780 active. IC50, µM. isolated mitochondria counterscreen, fluorescence read-out. shares compounds with MPTP inh; in the data active means IC50 below about 80 µM
* hit, by the source's call; ! = repeats disagree.

Screening O=C(Cc1cccs1)N=Nc1c(O)[nH]c2ccc(Br)cc12 returned Myeloid diff MLP inactive, NR3A LBD binder -3, MPTP inh 6, FAS TE block -1 and rCAG RNA binder 16.
For CCN(CC(=O)Nc1cccc(OC)c1)c1ncnc2sc(C)c(C)c12 the results were Myeloid diff MLP inactive, NR3A LBD binder 8, MPTP inh 72*, FAS TE block 15, rCAG RNA binder -4 and MPTP counter 68*.
For Cc1cc(/C=N/n2cnnc2)c(C)n1-c1ccc(OCc2ccc(Cl)cc2Cl)cc1 the results were Myeloid diff MLP inactive, NR3A LBD binder -4, MPTP inh 108*, FAS TE block -4 and MPTP counter 101*.
Screening CCC(Oc1ccccc1)C(=O)Nc1ncc([N+](=O)[O-])s1 (centres undefined) returned Myeloid diff MLP inactive, NR3A LBD binder -9, MPTP inh 89*, FAS TE block 1, rCAG RNA binder 6 and MPTP counter 98*.
Screening CCO/C=C1/C(=O)N(CC)c2ccccc21 returned Myeloid diff MLP inactive, NR3A LBD binder -1, MPTP inh 0, FAS TE block 0 and rCAG RNA binder 0.
Nc1ccc(O)c2c1C(=O)c1ccccc1C2=O was read as Myeloid diff MLP inactive, NR3A LBD binder -25, MPTP inh 11, FAS TE block 3 and rCAG RNA binder 24.
For CC(=O)Nc1cc(-c2ccccc2CN(C)C)cn2c(-c3ccc(C(C)=O)cc3)cnc12 the results were Myeloid diff MLP inactive, MPTP inh -2, FAS TE block 2 and rCAG RNA binder 2.
`COC(=O)c1ccc2nc(C3CCCCC3)c(Cc3ccccc3OC)n2c1` gave rCAG RNA binder 4.
`Cn1c2ccccc2c2ccc3c(c21)C(=O)C=CC3=O` gave Myeloid diff MLP inactive, NR3A LBD binder -12, MPTP inh 2, FAS TE block 18 and rCAG RNA binder 33.
`Clc1ccc(-c2nnc(SCc3cccc4ccccc34)n2Cc2ccco2)cc1` gave rCAG RNA binder 6.
Screening Cc1ccc(NC(=O)c2ccc(OC(F)(F)F)cc2)cc1S(=O)(=O)N(C)C returned Myeloid diff MLP inactive, NR3A LBD binder -3, MPTP inh 78*, FAS TE block 15, rCAG RNA binder 0 and MPTP counter 86*.
For O=C(Nc1cccc(Cl)c1)Nc1cc(S(=O)(=O)N2CCCCC2)ccc1Cl the results were Myeloid diff MLP inactive, NR3A LBD binder 11*, MPTP inh 84*, FAS TE block 26, rCAG RNA binder 34 and MPTP counter 63*.
CCn1c(SCC(=O)N2CCN(C(=O)c3ccco3)CC2)nnc1C(C)C was read as Myeloid diff MLP inactive, NR3A LBD binder 0, MPTP inh 0, FAS TE block -5 and rCAG RNA binder 4.
C[C@@H]1COc2cc(N3CCSCC3)ccc2S(=O)(=O)N1C was read as rCAG RNA binder 1.
For O=C(Nc1ccccc1)Nc1csc2ccccc12 the results were Myeloid diff MLP inactive, NR3A LBD binder 31*, MPTP inh 84*, FAS TE block 23, rCAG RNA binder 12 and MPTP counter 85*.
Screening Cc1onc(-c2ccccc2)c1C(=O)NNC(=S)NC(=O)c1ccc(Br)cc1 returned Myeloid diff MLP inactive, NR3A LBD binder -5, MPTP inh 68*, FAS TE block 1, rCAG RNA binder 2 and MPTP counter 29*.
For CC(C1CC1)N(Cc1ccccc1)C(=S)Nc1cccc(C(F)(F)F)c1 (centres undefined) the results were Myeloid diff MLP inactive, NR3A LBD binder 0, MPTP inh 65*, FAS TE block 31, rCAG RNA binder -7 and MPTP counter 85*.
`O=C(NCCc1ccccc1Cl)[C@@H]1CCCN1C(=O)[C@@H](NC(=O)N1CCOCC1)C1CCCCC1` gave rCAG RNA binder -2.
For COCc1[nH]nc2c1C(c1cccc(C(F)(F)F)c1)N(c1ccc(OC)cc1)C2=O (centres undefined) the results were rCAG RNA binder 1.
Screening COc1ccc(OCc2cc(/C=N\NC(=O)c3ccccc3)ccc2OC)cc1 returned Myeloid diff MLP inactive, NR3A LBD binder 4, MPTP inh -2, FAS TE block 13 and rCAG RNA binder 11.
Screening Cc1ccc(-c2csc3ncnc(NS(=O)(=O)c4ccc(Cl)cc4)c23)cc1 returned Myeloid diff MLP inactive, NR3A LBD binder 16*, MPTP inh 85*, FAS TE block 12, rCAG RNA binder 15 and MPTP counter 63*.
For COC(=O)c1cc2c(c3c4ccccc4n(S(=O)(=O)c4ccc(OC)cc4)c13)C(=O)N(Cc1ccc(N(C)C)cc1)C2 the results were rCAG RNA binder 15.
For O=C(Nc1cc(Cl)ccc1O)c1snnc1-c1ccccc1 the results were Myeloid diff MLP inactive, NR3A LBD binder 5, MPTP inh 94*, FAS TE block -15, rCAG RNA binder 14 and MPTP counter 91*.
Screening CCc1ccc(OCC(O)CN2CCC(CN3C(=O)c4cccc5cccc(c45)C3=O)CC2)cc1 (centres undefined) returned Myeloid diff MLP inconclusive, NR3A LBD binder -11, MPTP inh 84*, FAS TE block -1, rCAG RNA binder 4, MPTP counter 0, MPTP abs DR 4.9* and MPTP counter DR 20*.
Screening O=C(NC(NNc1ccc([N+](=O)[O-])cc1)(C(F)(F)F)C(F)(F)F)c1ccc(F)cc1 returned Myeloid diff MLP inactive, NR3A LBD binder -7, MPTP inh 100*, FAS TE block 30, rCAG RNA binder 0 and MPTP counter 88*.
For COc1cccc(CN(C)[C@H]2C[C@H]3c4[nH]c5ccccc5c4CCN3C[C@H]2[C@H](C)O)c1OC the results were rCAG RNA binder 2.
